Results published in the supplement of paper PMC4466140.

biological target: AgAbp1; assay: SPOT peptide array binding signal intensity (averaged, normalized) (arbitrary units (background-subtracted, floor 0; scale differs between SH3 domains)); higher = stronger binding of the SH3 domain to the peptide
How it was run: (§1)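 GST-fused SH3 domains from four yeast species were expressed in E. coli BL21(DE3), purified on glutathione Sepharose and incubated at 10 μg/ml overnight at 4°C in TBS-based blocking buffer on cellulose membranes carrying synthetic 15-mer peptides, with cysteines replaced by serines. Bound protein was detected with anti-GST antibody, an HRP anti-mouse secondary and luminol, then imaged and quantified with Genespotter. Binding signal is the normalized, background-subtracted spot intensity averaged over replicates, in arbitrary units that differ between domains.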

Binder | SPOT peptide array binding signal intensity
SRQAIPPPVPNRPGG | ≤ 0

biological target: AgBbc1; assay: as above
How it was run: as §1

Binder | SPOT peptide array binding signal intensity
SRQAIPPPVPNRPGG | 1960

biological target: AgBem1-D1; assay: as above
How it was run: as §1

Binder | SPOT peptide array binding signal intensity
SRQAIPPPVPNRPGG | 0.5

biological target: AgBzz1-D1; assay: as above
How it was run: as §1

Binder | SPOT peptide array binding signal intensity
SRQAIPPPVPNRPGG | 280

biological target: AgBzz1-D2; assay: as above
How it was run: as §1

Binder | SPOT peptide array binding signal intensity
SRQAIPPPVPNRPGG | 15

biological target: AgCyk3; assay: as above
How it was run: as §1

Binder | SPOT peptide array binding signal intensity
SRQAIPPPVPNRPGG | ≤ 0

biological target: AgFus1; assay: as above
How it was run: as §1

Binder | SPOT peptide array binding signal intensity
SRQAIPPPVPNRPGG | ≤ 0

biological target: AgHof1; assay: as above
How it was run: as §1

Binder | SPOT peptide array binding signal intensity
SRQAIPPPVPNRPGG | 39.2

biological target: AgHse1; assay: as above
How it was run: as §1

Binder | SPOT peptide array binding signal intensity
SRQAIPPPVPNRPGG | 40

biological target: AgLsb1; assay: as above
How it was run: as §1

Binder | SPOT peptide array binding signal intensity
SRQAIPPPVPNRPGG | 1770

biological target: AgLsb4; assay: as above
How it was run: as §1

Binder | SPOT peptide array binding signal intensity
SRQAIPPPVPNRPGG | 1590

biological target: AgMyo5; assay: as above
How it was run: as §1

Binder | SPOT peptide array binding signal intensity
SRQAIPPPVPNRPGG | 74.5

biological target: AgNbp2; assay: as above
How it was run: as §1

Binder | SPOT peptide array binding signal intensity
SRQAIPPPVPNRPGG | 106

biological target: AgRvs167; assay: as above
How it was run: as §1

Binder | SPOT peptide array binding signal intensity
SRQAIPPPVPNRPGG | 362

biological target: AgSho1; assay: as above
How it was run: as §1

Binder | SPOT peptide array binding signal intensity
SRQAIPPPVPNRPGG | ≤ 0

biological target: AgSla1-D1-D2; assay: as above
How it was run: as §1

Binder | SPOT peptide array binding signal intensity
SRQAIPPPVPNRPGG | ≤ 0

biological target: AgSla1-D3; assay: as above
How it was run: as §1

Binder | SPOT peptide array binding signal intensity
SRQAIPPPVPNRPGG | 3.5

biological target: CaAbp1-D1; assay: as above
How it was run: as §1

Binder | SPOT peptide array binding signal intensity
SRQAIPPPVPNRPGG | 156

biological target: CaAbp1-D2; assay: as above
How it was run: as §1

Binder | SPOT peptide array binding signal intensity
SRQAIPPPVPNRPGG | 8.5

biological target: CaBbc1; assay: as above
How it was run: as §1

Binder | SPOT peptide array binding signal intensity
SRQAIPPPVPNRPGG | 3020

biological target: CaBem1-D1; assay: as above
How it was run: as §1

Binder | SPOT peptide array binding signal intensity
SRQAIPPPVPNRPGG | 30

biological target: CaBzz1-D1; assay: as above
How it was run: as §1

Binder | SPOT peptide array binding signal intensity
SRQAIPPPVPNRPGG | 2510

biological target: CaBzz1-D2; assay: as above
How it was run: as §1

Binder | SPOT peptide array binding signal intensity
SRQAIPPPVPNRPGG | 346

biological target: CaCyk3; assay: as above
How it was run: as §1

Binder | SPOT peptide array binding signal intensity
SRQAIPPPVPNRPGG | 359

biological target: CaFus1; assay: as above
How it was run: as §1

Binder | SPOT peptide array binding signal intensity
SRQAIPPPVPNRPGG | 23

biological target: CaHof1; assay: as above
How it was run: as §1

Binder | SPOT peptide array binding signal intensity
SRQAIPPPVPNRPGG | 1

biological target: CaHse1; assay: as above
How it was run: as §1

Binder | SPOT peptide array binding signal intensity
SRQAIPPPVPNRPGG | 101

biological target: CaLsb1; assay: as above
How it was run: as §1

Binder | SPOT peptide array binding signal intensity
SRQAIPPPVPNRPGG | 3.75

biological target: CaLsb4; assay: as above
How it was run: as §1

Binder | SPOT peptide array binding signal intensity
SRQAIPPPVPNRPGG | 2960

biological target: CaMyo5; assay: as above
How it was run: as §1

Binder | SPOT peptide array binding signal intensity
SRQAIPPPVPNRPGG | 2

biological target: CaNbp2; assay: as above
How it was run: as §1

Binder | SPOT peptide array binding signal intensity
SRQAIPPPVPNRPGG | 50.5

biological target: CaRvs167; assay: as above
How it was run: as §1

Binder | SPOT peptide array binding signal intensity
SRQAIPPPVPNRPGG | 1340

biological target: CaRvs167-3; assay: as above
How it was run: as §1

Binder | SPOT peptide array binding signal intensity
SRQAIPPPVPNRPGG | ≤ 0

biological target: CaSho1; assay: as above
How it was run: as §1

Binder | SPOT peptide array binding signal intensity
SRQAIPPPVPNRPGG | 8

biological target: CaSla1-D1-D2; assay: as above
How it was run: as §1

Binder | SPOT peptide array binding signal intensity
SRQAIPPPVPNRPGG | 201

biological target: CaSla1-D3; assay: as above
How it was run: as §1

Binder | SPOT peptide array binding signal intensity
SRQAIPPPVPNRPGG | 0.75

biological target: ScAbp1; assay: as above
How it was run: as §1

Binder | SPOT peptide array binding signal intensity
SRQAIPPPVPNRPGG | 16

biological target: ScBbc1; assay: as above
How it was run: as §1

Binder | SPOT peptide array binding signal intensity
SRQAIPPPVPNRPGG | 802

biological target: ScBem1-D1; assay: as above
How it was run: as §1

Binder | SPOT peptide array binding signal intensity
SRQAIPPPVPNRPGG | ≤ 0

biological target: ScBzz1-D1; assay: as above
How it was run: as §1

Binder | SPOT peptide array binding signal intensity
SRQAIPPPVPNRPGG | 23

biological target: ScBzz1-D2; assay: as above
How it was run: as §1

Binder | SPOT peptide array binding signal intensity
SRQAIPPPVPNRPGG | 6

biological target: ScCyk3; assay: as above
How it was run: as §1

Binder | SPOT peptide array binding signal intensity
SRQAIPPPVPNRPGG | 1

biological target: ScFus1; assay: as above
How it was run: as §1

Binder | SPOT peptide array binding signal intensity
SRQAIPPPVPNRPGG | ≤ 0

biological target: ScHof1; assay: as above
How it was run: as §1

Binder | SPOT peptide array binding signal intensity
SRQAIPPPVPNRPGG | 10

biological target: ScHse1; assay: as above
How it was run: as §1

Binder | SPOT peptide array binding signal intensity
SRQAIPPPVPNRPGG | ≤ 0

biological target: ScLsb1; assay: as above
How it was run: as §1

Binder | SPOT peptide array binding signal intensity
SRQAIPPPVPNRPGG | 1620

biological target: ScLsb2; assay: as above
How it was run: as §1

Binder | SPOT peptide array binding signal intensity
SRQAIPPPVPNRPGG | 1320

biological target: ScLsb3; assay: as above
How it was run: as §1

Binder | SPOT peptide array binding signal intensity
SRQAIPPPVPNRPGG | 3290

biological target: ScLsb4; assay: as above
How it was run: as §1

Binder | SPOT peptide array binding signal intensity
SRQAIPPPVPNRPGG | 2540

biological target: ScMyo3; assay: as above
How it was run: as §1

Binder | SPOT peptide array binding signal intensity
SRQAIPPPVPNRPGG | 371

biological target: ScMyo5; assay: as above
How it was run: as §1

Binder | SPOT peptide array binding signal intensity
SRQAIPPPVPNRPGG | 220

biological target: ScNbp2; assay: as above
How it was run: as §1

Binder | SPOT peptide array binding signal intensity
SRQAIPPPVPNRPGG | 304

biological target: ScPex13; assay: as above
How it was run: as §1

Binder | SPOT peptide array binding signal intensity
SRQAIPPPVPNRPGG | 1830

biological target: ScRvs167; assay: as above
How it was run: as §1

Binder | SPOT peptide array binding signal intensity
SRQAIPPPVPNRPGG | 1980

biological target: ScSho1; assay: as above
How it was run: as §1

Binder | SPOT peptide array binding signal intensity
SRQAIPPPVPNRPGG | 32

biological target: ScSla1-D1-D2; assay: as above
How it was run: as §1

Binder | SPOT peptide array binding signal intensity
SRQAIPPPVPNRPGG | 695

biological target: ScSla1-D3; assay: as above
How it was run: as §1

Binder | SPOT peptide array binding signal intensity
SRQAIPPPVPNRPGG | 9.5

biological target: SpAbp1-D1; assay: as above
How it was run: as §1

Binder | SPOT peptide array binding signal intensity
SRQAIPPPVPNRPGG | 17

biological target: SpBbc1; assay: as above
How it was run: as §1

Binder | SPOT peptide array binding signal intensity
SRQAIPPPVPNRPGG | 723

biological target: SpBzz1-D1; assay: as above
How it was run: as §1

Binder | SPOT peptide array binding signal intensity
SRQAIPPPVPNRPGG | 760

biological target: SpBzz1-D2; assay: as above
How it was run: as §1

Binder | SPOT peptide array binding signal intensity
SRQAIPPPVPNRPGG | 59.5

biological target: SpCyk3; assay: as above
How it was run: as §1

Binder | SPOT peptide array binding signal intensity
SRQAIPPPVPNRPGG | 3

biological target: SpHof1; assay: as above
How it was run: as §1

Binder | SPOT peptide array binding signal intensity
SRQAIPPPVPNRPGG | ≤ 0

biological target: SpHof1-2; assay: as above
How it was run: as §1

Binder | SPOT peptide array binding signal intensity
SRQAIPPPVPNRPGG | ≤ 0

biological target: SpHof1-3; assay: as above
How it was run: as §1

Binder | SPOT peptide array binding signal intensity
SRQAIPPPVPNRPGG | 126

biological target: SpHse1; assay: as above
How it was run: as §1

Binder | SPOT peptide array binding signal intensity
SRQAIPPPVPNRPGG | ≤ 0

biological target: SpLsb1; assay: as above
How it was run: as §1

Binder | SPOT peptide array binding signal intensity
SRQAIPPPVPNRPGG | 1260

biological target: SpLsb4; assay: as above
How it was run: as §1

Binder | SPOT peptide array binding signal intensity
SRQAIPPPVPNRPGG | 4790

biological target: SpMyo1; assay: as above
How it was run: as §1

Binder | SPOT peptide array binding signal intensity
SRQAIPPPVPNRPGG | 120

biological target: SpNbp2; assay: as above
How it was run: as §1

Binder | SPOT peptide array binding signal intensity
SRQAIPPPVPNRPGG | ≤ 0

biological target: SpPex13; assay: as above
How it was run: as §1

Binder | SPOT peptide array binding signal intensity
SRQAIPPPVPNRPGG | ≤ 0

biological target: SpRvs167; assay: as above
How it was run: as §1

Binder | SPOT peptide array binding signal intensity
SRQAIPPPVPNRPGG | 2220

biological target: SpSla1-D1-D2; assay: as above
How it was run: as §1

Binder | SPOT peptide array binding signal intensity
SRQAIPPPVPNRPGG | 5

biological target: SpSla1-D3; assay: as above
How it was run: as §1

Binder | SPOT peptide array binding signal intensity
SRQAIPPPVPNRPGG | ≤ 0
